Sampled rows, rich in hits. Any-hit rate of the full collection: about 3.5%.
Mcl1 Noxa PPI – disrupts binding of human Mcl-1 to Noxa peptide | TR-FRET Mcl-1/Noxa peptide binding, 2 h | Q07820 | 1.5% of 220,000 active | inhibition, % at 21.7 µM;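 active = compounds that cut the protein-peptide binding signal by more than 50% relative to plate controls in a single-dose test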;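 also: His-tagged Mcl-1 with rhodamine Noxa BH3 peptide and terbium anti-His antibody; 0% = Mcl-1 plus Noxa peptide wells and 100% = peptide-only wells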
Target sequence (Q07820 whole entry, looked up): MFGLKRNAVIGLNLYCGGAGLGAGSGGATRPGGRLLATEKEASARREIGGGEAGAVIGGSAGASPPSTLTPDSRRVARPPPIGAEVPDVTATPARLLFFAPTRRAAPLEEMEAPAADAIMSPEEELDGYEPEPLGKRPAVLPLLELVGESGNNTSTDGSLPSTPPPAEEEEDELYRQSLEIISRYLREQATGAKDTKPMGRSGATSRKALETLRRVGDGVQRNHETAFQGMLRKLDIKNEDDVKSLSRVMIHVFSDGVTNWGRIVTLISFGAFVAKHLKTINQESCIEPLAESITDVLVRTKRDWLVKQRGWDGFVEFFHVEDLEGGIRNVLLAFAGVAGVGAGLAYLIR
Mcl1-Bid inh – Mcl-1/Bid interaction inhibition | 0.97% of 220,000 active | TR-FRET Mcl-1/Bid-Dy647 peptide binding, 1536-well | Q07820 | inhibition, % at 21.7 µM;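 active = compounds that cut the binding signal by more than half at the single screening dose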;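 also: His-tagged Mcl-1 with europium anti-His antibody binding Bid BH3 peptide; 0% = Mcl-1 plus peptide wells and 100% = peptide-only wells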
Hck Nef HTS – human Hck-Nef kinase inhibition | Recombinant Hck-YEEI plus Nef, Z-Lyte FRET kinase assay | AID 463187 | inhibition, % at 20 µM | 0.68% of 220,000 active | P08631;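 active = Hck-Nef kinase inhibition above about 50%, limit read from the data; inactive = inhibition below that limit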;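 also: 0% = DMSO with Hck plus Nef and 100% = Hck alone without Nef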
eIF4E-4G inh – eIF4E/eIF4G interaction inhibition in translation initiation; P63073+Q04637; TR-FRET eIF4E-eIF4GI(517-606) binding, 2 h; inhibition, % at 21.7 µM; 0.37% of 220,000 active; AID 782;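 active = inhibition above about 30%, limit read from the data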;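 also: 0% = full FRET control wells and 100% = background wells lacking eIF4GI fragment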
14-3-3 Bad PPI – disrupts binding of bovine 14-3-3 zeta to phospho-Bad peptide. TR-FRET 14-3-3zeta/Dy647-pBad peptide displacement, 1 h. P63103. 0.71% of 220,000 active. inhibition, % at 21.7 µM;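 active = inhibition above about 70%, limit read from the data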;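 also: 0% = full 14-3-3 plus peptide FRET controls and 100% = background without 14-3-3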
Target sequence (P63103 whole entry, looked up): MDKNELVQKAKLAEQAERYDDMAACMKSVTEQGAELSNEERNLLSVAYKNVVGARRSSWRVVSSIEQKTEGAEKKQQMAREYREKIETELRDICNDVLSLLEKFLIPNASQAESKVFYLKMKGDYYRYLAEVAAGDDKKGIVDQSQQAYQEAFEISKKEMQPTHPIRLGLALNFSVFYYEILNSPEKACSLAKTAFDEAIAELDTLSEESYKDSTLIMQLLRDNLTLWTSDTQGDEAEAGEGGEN
Mcl-1 Bim block – human Bim-Mcl-1 interaction inhibition | Q07820 | Bead-based flow cytometry, Bim peptide-Mcl-1 binding | 0.1% of 190,000 active | inhibition, % at 10 µM; in the data active = inhibition above about 40%;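 also: 0% = no compound tracer wells and 100% = peptide blocker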
Numbers without * were called inactive; . = not tested or not shown; [ ] = another dose, or the depositor's remark.

SMILES	Mcl1 Noxa PPI	Mcl1-Bid inh	Hck Nef HTS	eIF4E-4G inh	14-3-3 Bad PPI	Mcl-1 Bim block
CCN1CCCc2cc(CN(CCN3CCOCC3)C(=S)Nc3ccc(C)cc3)ccc21	69*	-94	-18	0	-7	-2
COc1cc(CNc2cccc(C(=O)O)c2)cc(Br)c1OCC(=O)NC(C)(C)C	6	-15	5	2	-11	17
Cc1cccc(-n2cnc(C(=O)NNC(=S)Nc3ccc(Cl)cc3)c2)n1	-5	-22	0	-6	-9	2
Cc1cc(C(=O)NC2=NCCS2)cs1	-14	-15	19	1	9	-4
O=C(COc1cccc2c1CCN(Cc1ccc(Br)cc1)C2=O)NCc1ccco1	17	95*	0	-3	0	6
O=C(CSc1nc2ccccc2[nH]1)N=Nc1c(O)[nH]c2ccccc12	22	-33	0	-2	4	12
CCc1ccc(CCC(=O)Nc2ccc(C)cc2C)o1	38	84*	6	4	4	-1
O=C(O)Cn1c(-c2cscn2)nc2ccccc21	9	-2	2	8	72*	0
Cc1ccc(Nc2ncnc3c2oc2ccccc23)cc1	39	33	-17	-5	72*	1
O=C(OCn1nnc2ccccc2c1=O)c1cc2ccccc2o1	5	-67	26	98*	3	.
O=C(c1ccc(Cl)cc1)N(Cc1ccccc1F)N1C(=O)CCCC1=O	11	-7	-1	0	4	0
N#Cc1cccc(N=Cc2c(O)ccc3ccccc23)c1	55*	-22	10	20	20	2
N#C/C(=C(/O)CSc1nnc(Cc2cccs2)n1C1CCCCC1)c1nc2ccccc2[nH]1	52*	-65	4	-18	-18	7
CCOc1ccccc1NC(=O)COC(=O)CC(NC(N)=O)c1ccc(Cl)cc1 (stereo unspecified)	-14	-19	11	2	0	-3
COc1ccc(/C=C/C(=O)Oc2cccc(/C=N/NC(=O)Cc3ccc(Br)cc3)c2)cc1	-10	-16	27	-13	0	.
O=C(CSc1nnc(-c2cccc(S(=O)(=O)N3CCCCC3)c2)o1)c1ccc[nH]1	24	-28	6	-13	4	2
CC(=O)Nc1ccc(C)c(NC(=S)Nc2ccc(F)cc2)c1	16	-31	18	4	-6	.
CCCCC(=O)Nc1ccc(C(=O)N2CCC(C(=O)OCC)CC2)cc1	17	-6	-11	0	5	64*
O=C(N/N=C/c1cc(Cl)ccc1O)c1ccc(Br)cc1	63*	-25	0	19	21	2
CCOC(=O)N1CCC(n2c(SCC(=O)NCCc3ccc(S(N)(=O)=O)cc3)nc3ccccc3c2=O)CC1	-3	6	23	1	-12	0
Brc1c(CSc2nc3ccccc3s2)nc2ncccn12	-17	-1	0	-3	2	-5
CCOC(=O)C(C)Oc1ncnc2cccc(F)c12 (stereo unspecified)	-11	-8	13	-1	-3	1
CC1CCN(CCCCOc2ccccc2[N+](=O)[O-])CC1	-1	53*	0	7	85*	1
O=C(NCc1ccc(/C=c2\sc3n(c2=O)CCN=3)o1)C(=O)Nc1ccccc1	56*	-51	42	23	-9	1
O=C(NN=C1CCCCCC1)c1ccc2c(c1)OCO2	34	-13	16	0	12	1
SMILES	Mcl1 Noxa PPI	Mcl1-Bid inh	Hck Nef HTS	eIF4E-4G inh	14-3-3 Bad PPI	Mcl-1 Bim block
Cc1ccc(S(=O)(=O)NCC2CCCO2)cc1[N+](=O)[O-] (stereo unspecified)	14	-15	2	-1	-18	-7
O=C(Nc1ccc(F)c(Cl)c1)c1ccc2c(=O)n3c(nc2c1)CCCCC3	4	-12	0	4	15	61*
O=[N+]([O-])c1ccccc1/C=C/C=N/Nc1ccc(S(=O)(=O)Nc2ccc(Cl)cc2)cc1[N+](=O)[O-]	3	-11	21	7	-15	-1
O=C(CCc1ccc(O)cc1)c1c(O)cc(O)cc1O	13	-61	63*	-7	-5	.
CN1C(=O)/C(=C/c2cc(N=Nc3ccccc3)ccc2O)SC1=S	54*	7	1	2	7	-4
CCOC(=O)N1CCC(NC(=O)C2CCN(S(=O)(=O)c3c(C)noc3C)CC2)CC1	-7	55*	1	11	4	-1
Cc1c(Br)c(C(F)(F)F)nn1CC(=O)NCCCn1ccnc1	-6	-1	27	3	-9	0
CC1CN(C2CCN(S(=O)(=O)Cc3ccccc3)CC2)CC(C)O1 (stereo unspecified)	14	51*	-1	-1	67	0
CCCN(Cc1cc2cc(C)ccc2[nH]c1=O)C(=O)c1ccccn1	13	-5	6	-3	5	.
Cc1cc(C)nc(NCC(O)COc2ccccc2C)n1 (stereo unspecified)	-13	101*	2	-2	9	-2
CCOC(=O)c1[nH]c2c(c1C)C(=O)CC(c1ccco1)C2 (stereo unspecified)	79*	41	10	8	0	0
O=c1cc(O)c2c(=O)n(-c3ccccc3)c3c(c2o1)CCCCC3	-20	-46	1	-6	-30	-2
CNC(=S)Nc1ccc(C)c(NC(=S)NC)c1	58*	-20	12	-2	-1	-5
Oc1ccc(N2CCN(c3ncnc4sc(-c5ccccc5)cc34)CC2)cc1	87*	15	43	9	-5	2
CC(=O)OCCCNc1cc(Sc2nc3ccccc3s2)c2nonc2c1[N+](=O)[O-]	64*	-67	2	-44	1	4
COc1ccc(-n2nc(C(=O)NCC(=O)Nc3ccccn3)c3ccccc3c2=O)cc1Cl	-90	32	1	-14	72*	-1
CCc1nnc(NC(=O)c2ccncc2)s1	13	-9	2	-4	-11	0
COc1cccc(/C=C2\SC(=O)NC2=O)c1OCc1ccc(C(=O)O)cc1	7	-60	20	0	-14	0
CCc1nc(OCCN(CC)CC)c2oc3ccccc3c2n1	22	42	8	10	80*	-2
Cn1c(CNC(=O)OC(C)(C)C)n[nH]c1=S	-3	-44	18	-2	-13	-2
Cn1nccc1C(=O)Oc1cccc(/C=N/NC(=O)c2ccccc2O)c1	7	-24	1	-1	-13	0
COc1ccc(OC)c(-n2c(=S)[nH]c3cc(C(=O)N4CCN(c5ccccc5)CC4)ccc3c2=O)c1	8	-61	15	2	-9	48*
CCOC(=O)C(C(=O)OCC)C(=O)c1cc(OC)c(OC)c(OC)c1	9	-43	1	5	-4	-1
Cc1nc(-c2ccccc2)cn(O)c1=O	12	43	20	1	72*	-2
CC(C)N(Cc1nc(-c2ccccc2)no1)C(=O)Cc1ccccc1	8	-29	0	-1	-3	0
